# Test results as given in PubChem BioAssay (Tox21).
# Unmarked numbers belong to inactive results. Inconclusive results are not listed. Where a call stands in place of a potency, no number is given. Active and inactive are the calls of the source. Calls follow the shape of the dose curve; as a rule, active = well fitted curve in the direction sought with a large enough effect in the repeat runs; inconclusive = weak or mixed curves; inactive = no such curve, though single readings can be large; an effect the other way counts as inactive or inconclusive.
# Columns and labels:
# [1] = qHTS RealTime-Glo MT Cell Viability Assay in HEK293 cells - 32 hour (AID 1224868); also: top concentration of the series differs between compounds; nearly all actives have a fitted effect of over 50% in size
# Method in brief: (§1)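 Assay medium contained NanoLuc luciferase plus cell-permeant prosubstrate, added with HEK293 cells at 600 cells/well. After 5 h at 37 C/5% CO2 compounds were added; plates stayed at 37 C for 40 h with serial luminescence reads.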
# [2] = A CellTox Green Cytotoxicity Assay to monitor cytotoxicity in HEK293 cells - 0 hour (AID 1224869); also: nearly all actives have a fitted effect of over 50% in size
# Method in brief: (§2)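 Tox21 screen in HEK293: membrane-impermeant cyanine dye fluoresces on binding dead-cell DNA; compound pinned 5 h post-seeding, plates held at 37 C, signal read repeatedly through 40 h.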
# [3] = qHTS RealTime-Glo MT Cell Viability Assay in HepG2 cells - 40 hour (AID 1224870); also: nearly all actives have a fitted effect of over 50% in size
# Method in brief: (§3)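 HepG2 cells mixed with RealTime-Glo MT reagents (NanoLuc plus cell-permeant prosubstrate) were seeded at 600 cells/well, incubated 5 h at 37 C/5% CO2, then pinned with compounds in DMSO; nonlytic luminescence tracked viability during 40 h treatment.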
# [4] = qHTS RealTime-Glo MT Cell Viability Assay in HepG2 cells - 8 hour (AID 1224873); also: nearly all actives have a fitted effect of over 55% in size
# Method in brief: as §3
# [5] = qHTS RealTime-Glo MT Cell Viability Assay in HEK293 cells - 40 hour (AID 1224874); conditions: RealTime-Glo luminescence, active compounds read low; also: nearly all actives have a fitted effect of over 50% in size
# Method in brief: (§4)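 HEK293 + NanoLuc + prosubstrate, 600 cells/well; 5 h, 37 C/5% CO2; compound 23 nL in DMSO by pintool; 37 C; luminescence read at 0, 8, 16, 24, 32 and 40 h time points.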
# [6] = A CellTox Green Cytotoxicity Assay to monitor cytotoxicity in HepG2 cells - 16 hour (AID 1224876); also: nearly all actives have a fitted effect of over 45% in size; also: potency is read from the fitted curve at half-maximal effect
# Method in brief: (§5)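 Measurements at 0, 8, 16, 24, 32 and 40 h of treatment captured CellTox Green fluorescence in HepG2 cells that had been co-plated with reagent and preincubated 5 h at 37 C/5% CO2.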
# [7] = qHTS RealTime-Glo MT Cell Viability Assay in HepG2 cells - 32 hour (AID 1224877); also: nearly all actives have a fitted effect of over 55% in size
# Method in brief: (§6)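 qHTS, HepG2, 600 cells/well, RealTime-Glo (NanoLuc + prosubstrate) added with cells; 5 h preincubation; DMSO compound addition; 37 C; luminescence at 0/8/16/24/32/40 h.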
# [8] = A CellTox Green Cytotoxicity Assay to monitor cytotoxicity in HepG2 cells - 24 hour (AID 1224878); also: nearly all actives have a fitted effect of over 45% in size; also: potency is read from the fitted curve at half-maximal effect
# Method in brief: as §5
# [9] = A CellTox Green Cytotoxicity Assay to monitor cytotoxicity in HepG2 cells - 40 hour (AID 1224879); also: nearly all actives have a fitted effect of over 40% in size; also: potency is read from the fitted curve at half-maximal effect
# Method in brief: as §5
# [10] = qHTS RealTime-Glo MT Cell Viability Assay in HEK293 cells - 0 hour (AID 1224880); also: top concentration of the series differs between compounds; nearly all actives have a fitted effect of over 45% in size
# Method in brief: as §4
# [11] = A CellTox Green Cytotoxicity Assay to monitor cytotoxicity in HepG2 cells - 0 hour (AID 1224882); also: nearly all actives have a fitted effect of over 35% in size
# Method in brief: as §5
# [12] = A CellTox Green Cytotoxicity Assay to monitor cytotoxicity in HepG2 cells - 32 hour (AID 1224883); also: nearly all actives have a fitted effect of over 50% in size; also: potency is read from the fitted curve at half-maximal effect
# Method in brief: as §5
# [13] = A CellTox Green Cytotoxicity Assay to monitor cytotoxicity in HEK293 cells - 8 hour (AID 1224884); also: nearly all actives have a fitted effect of over 35% in size
# Method in brief: as §2
# [14] = qHTS RealTime-Glo MT Cell Viability Assay in HepG2 cells - 16 hour (AID 1224885); also: nearly all actives have a fitted effect of over 50% in size
# Method in brief: as §6
# [15] = qHTS RealTime-Glo MT Cell Viability Assay in HEK293 cells - 24 hour (AID 1224886)
# Method in brief: as §1
# [16] = qHTS RealTime-Glo MT Cell Viability Assay in HEK293 cells - 8 hour (AID 1224887)
# Method in brief: as §4
# [17] = A CellTox Green Cytotoxicity Assay to monitor cytotoxicity in HEK293 cells - 40 hour (AID 1224871); also: nearly all actives have a fitted effect of over 45% in size
# Method in brief: as §2
# [18] = A CellTox Green Cytotoxicity Assay to monitor cytotoxicity in HEK293 cells - 24 hour (AID 1224875)
# Method in brief: as §2
# [19] = A CellTox Green Cytotoxicity Assay to monitor cytotoxicity in HEK293 cells - 32 hour (AID 1224881); also: nearly all actives have a fitted effect of over 40% in size
# Method in brief: as §2
# [20] = qHTS RealTime-Glo MT Cell Viability Assay in HEK293 cells - 16 hour (AID 1224872)
# Method in brief: as §1
compound,measurement,setting,value
CCCCOCCCC,outcome,[1],inactive
same,outcome,[2],inactive
same,outcome,[3],inactive
same,outcome,[4],inactive
same,max response,[5],8.08%
same,Potency,[6],inactive
same,outcome,[7],inactive
same,Potency,[8],inactive
same,Potency,[9],inactive
same,Potency,[10],inactive
same,Potency,[11],inactive
same,Potency,[12],inactive
same,Potency,[13],inactive
same,outcome,[14],inactive
same,outcome,[15],inactive
same,outcome,[16],inactive
Cc1cc(O)c(Cl)cc1C,outcome,[1],inactive
same,outcome,[2],inactive
same,outcome,[3],inactive
same,Potency,[17],inactive
same,max response,[5],-1.07%
same,Potency,[18],inactive
same,Potency,[6],49 µM (active)
same,outcome,[7],inactive
same,Potency,[8],49 µM (active)
same,Potency,[9],49 µM (active)
same,Potency,[10],inactive
same,Potency,[19],inactive
same,Potency,[11],inactive
same,Potency,[12],49 µM (active)
same,Potency,[13],inactive
same,outcome,[14],inactive
same,outcome,[15],inactive
same,outcome,[16],inactive
COc1cc(C(=O)NC2CCCNC2)cc(OC)c1OC (centres undefined),outcome,[1],inactive
same,outcome,[2],inactive
same,Potency,[17],inactive
same,outcome,[20],inactive
same,Potency,[18],inactive
same,Potency,[6],inactive
same,Potency,[8],inactive
same,Potency,[9],inactive
same,Potency,[10],inactive
same,Potency,[19],inactive
same,Potency,[11],inactive
same,Potency,[12],inactive
same,Potency,[13],inactive
same,outcome,[15],inactive
same,outcome,[16],inactive
C=CC(C)(CCC=C(C)C)OC(=O)C(C)C (centres undefined),outcome,[1],inactive
same,outcome,[2],inactive
same,outcome,[3],inactive
same,Potency,[17],inactive
same,outcome,[4],inactive
same,Potency,[18],inactive
same,Potency,[6],inactive
same,outcome,[7],inactive
same,Potency,[8],inactive
same,Potency,[9],inactive
same,Potency,[10],inactive
same,Potency,[19],inactive
same,Potency,[11],inactive
same,Potency,[12],inactive
same,Potency,[13],inactive
same,outcome,[14],inactive
same,outcome,[15],inactive
O=Cc1ccccc1S(=O)(=O)O,outcome,[2],inactive
same,outcome,[3],inactive
same,Potency,[17],inactive
same,outcome,[20],inactive
same,outcome,[4],inactive
same,max response,[5],7.86%
same,Potency,[18],inactive
same,Potency,[6],inactive
same,outcome,[7],inactive
same,Potency,[8],inactive
same,Potency,[9],inactive
same,Potency,[10],inactive
same,Potency,[19],inactive
same,Potency,[11],inactive
same,Potency,[12],inactive
same,Potency,[13],inactive
same,outcome,[14],inactive
same,outcome,[15],inactive
Cc1nc2ccc(Cl)cc2[nH]1,outcome,[1],inactive
same,outcome,[2],inactive
same,outcome,[3],inactive
same,Potency,[17],inactive
same,outcome,[4],inactive
same,Potency,[18],inactive
same,Potency,[6],inactive
same,outcome,[7],inactive
same,Potency,[8],inactive
same,Potency,[9],inactive
same,Potency,[10],inactive
same,Potency,[19],inactive
same,Potency,[11],inactive
same,Potency,[12],inactive
same,Potency,[13],inactive
same,outcome,[14],inactive
same,outcome,[15],inactive
same,outcome,[16],inactive
C[C@@H]1CC[C@@]2(OC1)O[C@H]1C[C@H]3[C@@H]4CC[C@H]5C[C@@H](O)CC[C@]5(C)[C@H]4CC(=O)[C@]3(C)[C@H]1[C@@H]2C,"activity change, negative = cytotoxic",[1],-2.31% [at 6.97 µM]
same,cytotoxicity,[2],-2.97% [at 6.97 µM]
same,"activity change, negative = cytotoxic",[3],-0.288% [at 6.97 µM]
same,cytotoxicity increase,[17],-2.28% [at 6.97 µM]
same,"viability change, negative = cytotoxic",[4],1.5% [at 6.97 µM]
same,activity change,[18],"-2.49% [at 6.97 µM, active compounds read high]"
same,cytotoxicity increase,[6],-10% [at 6.97 µM]
same,"activity change, negative = cytotoxic",[7],1.67% [at 6.97 µM]
same,cytotoxicity,[8],-7.96% [at 6.97 µM]
same,cytotoxicity increase,[9],-2.78% [at 6.97 µM]
same,"activity change, negative = cytotoxicity",[10],0.253% [at 6.97 µM]
same,cytotoxicity increase,[19],-0.706% [at 6.97 µM]
same,cytotoxicity,[11],2.51% [at 6.97 µM]
same,cytotoxicity increase,[12],-3.63% [at 6.97 µM]
same,cytotoxicity increase,[13],-0.568% [at 6.97 µM]
same,"activity change, negative = cytotoxic",[14],0.914% [at 6.97 µM]
same,"activity change, negative = cytotoxicity",[15],-0.905% [at 6.97 µM]
same,"activity change, negative = cytotoxicity",[16],2.92% [at 6.97 µM]
CC(CC(=O)Cl)CC(C)(C)C (centres undefined),outcome,[1],inactive
same,outcome,[2],inactive
same,outcome,[3],inactive
same,Potency,[17],inactive
same,outcome,[4],inactive
same,max response,[5],4.64%
same,Potency,[18],inactive
same,Potency,[6],inactive
same,outcome,[7],inactive
same,Potency,[8],inactive
same,Potency,[10],inactive
same,Potency,[19],inactive
same,Potency,[11],inactive
same,Potency,[12],inactive
same,outcome,[14],inactive
same,outcome,[15],inactive
CC/C=C\CCOC(=O)c1ccccc1,outcome,[1],inactive
same,outcome,[2],inactive
same,outcome,[3],inactive
same,outcome,[4],inactive
same,max response,[5],-28.3%
same,Potency,[18],inactive
same,Potency,[6],inactive
same,outcome,[7],inactive
same,Potency,[10],inactive
same,Potency,[11],inactive
same,Potency,[13],inactive
same,outcome,[14],inactive
same,outcome,[15],inactive
CCc1ccc(CC)cc1,outcome,[2],inactive
same,outcome,[3],inactive
same,Potency,[17],inactive
same,outcome,[20],inactive
same,outcome,[4],inactive
same,max response,[5],4.78%
same,Potency,[18],inactive
same,Potency,[6],inactive
same,outcome,[7],inactive
same,Potency,[8],inactive
same,Potency,[9],inactive
same,Potency,[10],inactive
same,Potency,[19],inactive
same,Potency,[11],inactive
same,Potency,[12],inactive
same,Potency,[13],inactive
same,outcome,[14],inactive
same,outcome,[15],inactive
same,outcome,[16],inactive
O=Cc1ccc(C(=O)O)cc1,outcome,[1],inactive
same,outcome,[2],inactive
same,outcome,[3],inactive
same,Potency,[17],inactive
same,max response,[5],0.978%
same,Potency,[18],inactive
same,outcome,[7],inactive
same,Potency,[8],inactive
same,Potency,[9],inactive
same,Potency,[10],inactive
same,Potency,[19],inactive
same,Potency,[11],inactive
same,Potency,[12],inactive
same,Potency,[13],inactive
same,outcome,[14],inactive
same,outcome,[15],inactive
same,outcome,[16],inactive
CC/C=C/CCCCCCCCCCOC(C)=O,outcome,[1],inactive
same,outcome,[2],inactive
same,outcome,[3],inactive
same,Potency,[17],inactive
same,outcome,[4],inactive
same,Potency,[18],inactive
same,Potency,[6],inactive
same,outcome,[7],inactive
same,Potency,[8],inactive
same,Potency,[9],inactive
same,Potency,[10],inactive
same,Potency,[19],inactive
same,Potency,[11],inactive
same,Potency,[12],inactive
same,Potency,[13],inactive
same,outcome,[14],inactive
same,outcome,[15],inactive
same,outcome,[16],inactive
CCOC(=O)COc1ccc2c(C)c(CCN(CC)CC)c(=O)oc2c1Cl,outcome,[1],inactive
same,outcome,[2],inactive
same,outcome,[3],inactive
same,Potency,[17],inactive
same,outcome,[4],inactive
same,max response,[5],1.31%
same,Potency,[18],inactive
same,outcome,[7],inactive
same,Potency,[8],inactive
same,Potency,[9],inactive
same,Potency,[10],inactive
same,Potency,[19],inactive
same,Potency,[11],inactive
same,Potency,[12],inactive
same,Potency,[13],inactive
same,outcome,[14],inactive
same,outcome,[15],inactive
COc1ccc(Cl)cc1C,outcome,[1],inactive
same,outcome,[2],inactive
same,outcome,[3],inactive
same,Potency,[17],inactive
same,Potency,[18],inactive
same,outcome,[7],inactive
same,Potency,[8],inactive
same,Potency,[9],inactive
same,Potency,[10],inactive
same,Potency,[19],inactive
same,Potency,[11],inactive
same,Potency,[12],inactive
same,Potency,[13],inactive
same,outcome,[14],inactive
same,outcome,[15],inactive
same,outcome,[16],inactive
c1cc2ccc3ccc4ccc5cccc6c(c1)c2c3c4c56,"activity change, negative = cytotoxic",[1],0.861% [at 2.72 µM]
same,cytotoxicity,[2],-4.63% [at 2.72 µM]
same,"activity change, negative = cytotoxic",[3],-2.6% [at 2.72 µM]
same,cytotoxicity increase,[17],-13.8% [at 2.72 µM]
same,"viability change, negative = cytotoxic",[4],0.803% [at 2.72 µM]
same,max response,[5],1.82%
same,activity change,[18],"-12.1% [at 2.72 µM, active compounds read high]"
same,"activity change, negative = cytotoxic",[7],-3.43% [at 2.72 µM]
same,cytotoxicity,[8],-19.8% [at 2.72 µM]
same,cytotoxicity increase,[9],-16.7% [at 2.72 µM]
same,"activity change, negative = cytotoxicity",[10],-3.02% [at 2.72 µM]
same,cytotoxicity increase,[19],-14.8% [at 2.72 µM]
same,cytotoxicity,[11],-21.2% [at 2.72 µM]
same,cytotoxicity increase,[12],-14.8% [at 2.72 µM]
same,cytotoxicity increase,[13],-10.4% [at 2.72 µM]
same,"activity change, negative = cytotoxic",[14],0.567% [at 2.72 µM]
same,"activity change, negative = cytotoxicity",[15],0.461% [at 2.72 µM]
same,"activity change, negative = cytotoxicity",[16],-6.75% [at 2.72 µM]
